This is an account of results in PubChem BioAssay AID485313 (National Center for Advancing Translational Sciences (NCATS), 2010).

In all, about 320,000 compounds went through this assay and about 7,600 (2.4%) were called active. Inconclusive results (about 3%) are left out. For the sample, actives were picked, then their nearest neighbours and some compounds at random. Unmarked numbers belong to inactive results. The call rests on the fitted dose curve; in most records, active means well fitted activation curve with a large enough effect; inconclusive means small, poorly fitted or top-dose-only effect; inactive means no such curve, though single readings can be large or run the other way.
Potency means the concentration at half of the fitted maximal effect.

This experiment is described as follows: qHTS Assay for NPC1 Promoter Activators. Further: nearly all actives have a fitted effect of over 60% in size. On activation: % of control where 0% means no effect. Particulars: Huh7 NPC1 promoter luciferase reporter, 24 h; series mostly up to 9.22 µM; activation: at the top concentration. An excerpt: NIH Chemical Genomics Center [NCGC] NIH Molecular Libraries Probe Production centers Network [MLPCN] MLPCN Grant: MH089375-01A1 Assay Submitter (PI): Yiannis A. Ioannou NCGC Assay Overview: Niemann Pick Type C (NPC) is a rare neurodegenerative lipidosis that is characterized by lipid storage in the endosomal/lysosomal system. Treatment modalities for this devastating disease are currently non-existent due to the severe obstacles associated with accessing the central nervous system with proteins or genes. The majority of mutations causing NPC disease are missense mutations that are distributed throughout the length of the NPC1 protein, with the most prevalent being the I1061T allele. Although NPC1 mutant proteins may be functional, they are typically trapped in the ER due to misfolding. […] We have developed and optimized a cell based luciferase reporter assay in 1536 well format for the identification of up-regulators of the mutant NPC1 promoter.
The NPC1 promoter is cloned in front of the luciferase reporter gene, therefore NPC promoter activation results in luciferase expression. Frozen stock of the NPC1 promoter transfected Huh7 cells were obtained from the laboratory of Dr. Yiannis Ioannou (The Mount Sinai School of Medicine, New York, NY). Cells were propagated and maintained at NCGC in medium containing RPMI-1640 supplemented with 10% FBS, 2mM L-glutamine, and 50ug/ml penicillin/streptomycin. Cells were harvested in and plated for assays in OP-MEM I reduced-serum medium supplemented with 10% FBS. The Amplite luciferase reporter gene assay kit was purchased from ABD Bioquest and prepared/stored according to manufacturers recommendations. qHTS Assay Setup: 1.#Dispensed 5ul of Huh7 cells stably expressing NPC1-luciferase at a density of 1500 cells per well 1536-well plates. 2.#Incubate cells at 37C, 5% CO2, and 95% humidity for 2 hours. 3.#Transferred 23nl per well of compound in DMSO solution. 4.#Incubated at 37C, 5% CO2, and 95% humidity for 24 hours. 5.#Dispensed 3ul per well of Amplite reagent(ABD Bioquest) per well. 6.#Incubate at ambient for 10 minutes. 7.#Read using the luminescence protocol on the ViewLux plate reader (Perkin Elmer).
On to `CN1CCC(N(C)S(=O)(=O)c2ccc(NC(=O)c3cccc(C#N)c3)cc2)CC1`, for which the “activation” value was -0.133%.

In the case of `CCOC(=O)c1cc2ccccc2n1CC(=O)c1ccccc1`, the “activation” value is -2.8%. The same measure, in the same setting: the result for `Brc1ccc(-c2csc(N/N=C/c3ccc4c(c3)OCO4)n2)cc1` reads 6.54%; that for `O=C(Nc1ccncc1)c1ccc([N+](=O)[O-])cc1Cl`, 1.57%; that for `O=[N+]([O-])c1ccc2c(c1)Nc1nc3ccccc3nc1N2`, -0.0231%. With `O=C(Nc1ccc2oc(-c3ccccc3F)nc2c1)c1ccco1`, the Potency is 1.58 µM (active). For the molecule `CC1(C)CN(c2ccc(-c3ccnc4ncnn34)cc2)C1=O`, the “activation” value was 10.3%. `Nc1ccc(-c2nnc(-c3ccc(-c4ccccc4)cc3)o2)cc1`: the Potency is 4.47 µM (active). As for `O=S(=O)(c1ccc(SCc2ccc(Br)cc2)nc1)N1CCOCC1`, the “activation” value is 0.635%. As for `COc1ccc(NC(=O)c2ccc(OC)cc2)cc1`, the Potency is 1.78 µM (active). As for `CN=c1scc(-c2cc(OC)ccc2OC)n1/N=C/c1c(C)[nH]c2ccccc12`, the “activation” value is -0.11%. The same measure, in the same setting: the result for `Cc1ccc(S(=O)(=O)N(C)C)cc1NC(=O)c1ccc(-n2cncn2)c([N+](=O)[O-])c1` reads -1.61%; that for `O=C(NCc1cccc(Cl)c1)C1=CC=CN2CCS(=O)(=O)N=C12`, 0.609%; that for `CCCCn1nc(C(=O)Nc2cccc(C(=O)NC3CC3)c2)c2ccccc2c1=O`, -1.73%. On the same count and under the same terms, the result for `Cc1nnc(NC(=O)c2ccc3nccnc3c2)s1` reads 10.6%; that for `O=C(Nc1cc(C(F)(F)F)ccc1Cl)c1cc(C2CC2)on1`, 18.3%. Take `Cc1nn2cc(-c3ccc(Cl)cc3)cnc2c1Br`: the Potency was 2.24 µM (active). For the molecule `O=c1cc(CCl)nc2scc(-c3ccccc3)n12`, the “activation” value was -0.115%. Take `COc1nc(-c2ccc(Cl)cc2)ccc1-c1noc(-c2cccs2)n1`: the “activation” value was -0.243%. As to `Cc1cccc(C)c1NC(=O)CNC(=O)c1ccc2c(c1)OCCO2`, the “activation” value was -1.52%. On the same count and under the same terms, the result for `Cc1ccc2cc(/C=N/NC(=O)[C@@H]3CCCN3)c(Cl)nc2c1` reads 0.836%.

`Cc1ccc(F)cc1S(=O)(=O)Nc1cccc(C(=O)N2CCCC(C(N)=O)C2)c1` (configuration not stated): the “activation” value is -1.37%. In the case of `Cc1cccc(NC(=O)c2ccc3ccccc3n2)n1`, the Potency is 3.16 µM (active). For `Cc1nc(Cl)cc(N/N=C/c2ccccc2)n1`, the “activation” value is 10.4%. On the same count and under the same terms, the result for `CN1CCN(c2ccc(NC(=O)c3ccc4c(c3)[nH]c(=O)n4Cc3ccc(F)cc3)cc2)CC1` reads 2.58%. Turning to `O=C(Nc1nc2cc3c(cc2s1)OCCO3)c1cccc(S(=O)(=O)N2CCOCC2)c1`, the “activation” value is 14.3%.

`O=C(CCS(=O)(=O)Cc1ccccc1)Nc1ccc2c(c1)OCCO2`: the “activation” value is 1.61%. The same measure, in the same setting: the result for `CN(C)/C=C/C(=O)c1ccccc1F` reads 0.124%. Same read-out and setting: the result for `CCC(C)N(C(=O)CSc1ncnc2c1cnn2-c1ccccc1)C1CCS(=O)(=O)C1` (configuration not stated) reads -1.19%; that for `CC(=O)c1cc2c(cc1N)OCO2`, 10.6%. The same measure, in the same setting: the result for `Cc1cccc(C)c1OCCN1CCOCC1` reads -0.225%. As for `CC(c1ccccn1)N(C)C(=O)c1ccc2nc(Cc3cccc(Cl)c3)oc2c1` (configuration not stated), the Potency was 3.98 µM (active). For `C/C(N)=C(/C#N)C(=O)COC(=O)CNS(=O)(=O)c1ccc(C)cc1`, the “activation” value was -4.23%. Take `COC(=O)c1ccc(OC(=O)c2cnccn2)cc1`: the “activation” value was 0.63%. With `O=C(CN1C(=O)CCS(=O)(=O)c2ccccc21)NCc1ccc(F)cc1`, the “activation” value is 9.64%.

On to `Cc1ccc(N/C=C/C(=O)c2ccccc2)cc1C`, for which the Potency is 2 µM (active). In the case of `CCC1CCC2(CC1)NC(=O)N(CC(=O)Nc1ccc(OC)cc1)C2=O` (configuration not stated), the “activation” value is -1.13%. `CN(C(=O)CSc1nnc(-c2ccc3c(c2)OCO3)o1)C1CCS(=O)(=O)C1` (configuration not stated): the “activation” value was -0.69%.

As for `CCc1ccc(NC(=O)Cn2ncn3c(cc4ccccc43)c2=O)cc1`, the “activation” value was -5.3%. With `COc1cccc(C2=CC(=O)C[C@H](c3ccc(OC)c(OC)c3)C2)c1`, the “activation” value was 0.572%. With `Cc1ccccc1Nc1nc(N)nc(CSc2ccccc2)n1`, the Potency is 1.26 µM (active).

As to `CC(C)(CNC(=O)CNC(=O)C1CCCCC1)N1CCOCC1`, the “activation” value is -1.13%.

Turning to `CC(=O)c1ccc(S(=O)(=O)NCCC(=O)N2CCN(c3ccccn3)CC2)cc1`, the “activation” value was -0.622%. For `Cc1ccc(OCC(=O)Nc2nnc(-c3ccco3)s2)cc1`, the “activation” value was -2.26%. On the same count and under the same terms, the result for `COc1ccc(-c2cc(C3CCN(c4ncccc4[N+](=O)[O-])CC3)[nH]n2)cc1` reads 1.28%; that for `CCOC(=O)c1sc(NC(=O)C2CSC3(C)CCC(=O)N23)nc1C` (configuration not stated), -3.6%. Still for that read-out and setting: the result for `COc1ccc(-c2nnc3n2CCCCC3)cc1` reads -1.97%; that for `COc1ccccc1C(=O)NCC(=O)NCCSc1ccc(Br)cc1`, -3.89%.

`O=C1N/C(=N\N=C\c2ccco2)SC1Cc1ccc(F)cc1` (configuration not stated): the “activation” value was -12.3%. On the same count and under the same terms, the result for `CCOc1ccc(-n2c(SCC(N)=O)nnc2-c2ccco2)cc1` reads 1.18%. Regarding `C/C(=N/NC(=O)C1COc2ccccc2O1)c1ccco1` (configuration not stated), the “activation” value is -0.848%. Still for that read-out and setting: the result for `N#C/C(=C(/O)COC(=O)COc1ccc(Cl)cc1)c1nc2ccccc2[nH]1` reads -1.83%.
